Structures can show the parent of a compound that is named as a salt.
system: Danio rerio larvae (5 dpf); experiment: habituation (activity change first vs second 5 min of 1-s interval sound, period 17) minus DMSO control (percentage points); higher = larger habituation measure than DMSO larvae; details: 10 µM; exposure time: 3 h pre-incubation + 3 h imaging
Procedure: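 Wild-type 5 dpf zebrafish larvae (n=48 per drug, 96-well plates, 28.5 °C) were exposed to Tocris FDA-approved library compounds at 10 µM (0.1% DMSO) for 3 h before and 3 h during imaging. Images were taken every 6 s during visual and acoustic stimuli, and larvae were tracked with Z-LaP Tracker. Each measure is the treated-group mean minus the DMSO control mean (n=844), in percentage points. This mapping covers compounds with 5-character plate codes.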

Structure (SMILES)	habituation
COc1ccc(C(CN(C)C)C2(O)CCCCC2)cc1 (stereo unspecified) [Venlafaxine hydrochloride]	-5.52

From the supplement of paper PMC9950053
